Results on eight molecules are retold here after PubChem BioAssay (NCI).

Test systems include HCT-15 colon; SNB-75 CNS; SNB-19 CNS; U251 CNS; PC-3 prostate; SK-MEL-5 melanoma; UACC-62 melanoma; LOX IMVI melanoma; SK-MEL-28 melanoma; SK-MEL-2 melanoma; EKVX NSCLC; SN12C renal; UO-31 renal; TK-10 renal; ACHN renal; CAKI-1 renal; A498 renal; CCRF-CEM leukemia; MOLT-4 leukemia.
Experiment in all cases: NCI-60 one-dose screen, 48 h (100 = growth as untreated, 0 = no growth, -100 = all killed)
Common to all, as to settings: 10 µM unless noted

This is part of a sample that, as a whole, favours compounds with a hit. Of some 83,000 tested, about 20% had one in any assay.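 Values shown are percent growth following 48 h exposure of cells in 96-well plates to a single concentration of compound; below 10 was considered active.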 Values without a mark were called inactive. Active and inactive are the calls of the source.

`COC(=O)c1cc2oc(/C=N\NC(=O)c3cc4oc(C)c(C)c4[nH]3)cc2[nH]1`: the growth in the test on HCT-15 colon is 108%; in the test on SNB-75 CNS, 112%; with SNB-19 CNS, 102%; with U251 CNS, 100%; in the test with PC-3 prostate it was 72%; in the test on SK-MEL-5 melanoma, 108%. The growth in the test with UACC-62 melanoma is 115%; with LOX IMVI melanoma, 107%; with SK-MEL-28 melanoma, 110%; with SK-MEL-2 melanoma, 109%; with EKVX NSCLC, 91.6%; in the test with SN12C renal, 120%. Also, the growth was 94.7% in the test on UO-31 renal; 132% in the test on TK-10 renal; 104% in the test on ACHN renal; 80.5% in the test on CAKI-1 renal; 115% in the test with A498 renal; 83.7% in the test on CCRF-CEM leukemia. In addition, in the test with MOLT-4 leukemia, the growth is 82.1%.

For the molecule `Cc1cc(C)c2c(N)c3cccc(C)c3nc2n1`, the growth is 10.4% in the test with HCT-15 colon; 10.4% in the test on SNB-75 CNS; 18.6% with SNB-19 CNS; 17.4% in the test with U251 CNS; -4.42% (active) in the test with PC-3 prostate; -38.7% (active) in the test with SK-MEL-5 melanoma. For the same molecule, the growth in the test on UACC-62 melanoma was -45.8% (active); with LOX IMVI melanoma it was 1.49% (active); in the test with SK-MEL-28 melanoma, -9.8% (active); in the test on EKVX NSCLC, 3.6% (active); in the test with SN12C renal it was 6.82% (active); in the test on UO-31 renal, -84.5% (active). Further, the growth in the test on TK-10 renal is -1.3% (active); in the test with ACHN renal it was 5.96% (active); in the test with A498 renal it was -57.2% (active); with CCRF-CEM leukemia, 1.26% (active); with MOLT-4 leukemia it was -10.5% (active).

On to `CCN(CC)CCNCC(=O)Oc1ccc(/C=C/C(=O)CC(=O)/C=C/c2ccc(OC(=O)CNCCN(CC)CC)c(OC)c2)cc1OC`, for which the growth is 14.4% in the test on HCT-15 colon; -8.49% (active) in the test on SNB-75 CNS; 22% with SNB-19 CNS; 13.4% in the test on U251 CNS; 14.4% in the test with PC-3 prostate; -13.7% (active) with SK-MEL-5 melanoma. The growth is 15.4% in the test with UACC-62 melanoma; -66.5% (active) in the test on LOX IMVI melanoma; 14.5% in the test on SK-MEL-28 melanoma; 10.7% in the test on SK-MEL-2 melanoma; 5.1% (active) in the test with EKVX NSCLC; 4.14% (active) in the test with SN12C renal. The growth with TK-10 renal was 50.3%; with ACHN renal, 16.8%; with CAKI-1 renal, 22%; in the test with A498 renal it was 51%; in the test with CCRF-CEM leukemia it was -30.5% (active); in the test with MOLT-4 leukemia, 0.439% (active).

Turning to `CC1CN(CC(O)c2ccc(Br)cc2)CCO1` (stereo not given), the growth in the test with HCT-15 colon is 107%; in the test on SNB-75 CNS, 91.4%; in the test on SNB-19 CNS, 105%; in the test with U251 CNS, 95.8%; in the test on PC-3 prostate, 101%; in the test on SK-MEL-5 melanoma it was 108%. For the same molecule, the growth was 108% with UACC-62 melanoma; 107% with LOX IMVI melanoma; 119% with SK-MEL-28 melanoma; 103% in the test with SK-MEL-2 melanoma; 120% with EKVX NSCLC; 110% with SN12C renal. Moreover, the growth with UO-31 renal was 85.4%; with TK-10 renal, 110%; in the test on ACHN renal it was 106%; with CAKI-1 renal, 103%; with CCRF-CEM leukemia, 102%; with MOLT-4 leukemia, 97%.

Regarding `C(=C1c2ccccc2-c2ccccc21)c1ccncc1`, the growth was 26.9% in the test on HCT-15 colon; -5.86% (active) in the test on SNB-75 CNS; 45.1% with SNB-19 CNS; 27.8% with U251 CNS; 58.6% in the test on PC-3 prostate; 46.6% in the test with SK-MEL-5 melanoma. The growth in the test with UACC-62 melanoma is 30.8%; in the test with LOX IMVI melanoma it was 39.5%; with SK-MEL-28 melanoma it was 68.8%; in the test on SK-MEL-2 melanoma it was 42.9%; with EKVX NSCLC, 59.5%; in the test with SN12C renal, 51.2%. The growth with UO-31 renal is 49.5%; in the test with TK-10 renal, 64.6%; with ACHN renal it was 71.5%; in the test with CAKI-1 renal, 29.6%; in the test on CCRF-CEM leukemia, 59.3%; in the test with MOLT-4 leukemia, 39.5%.

Regarding `COc1ccc(-n2cnc3cc(C(=O)N4CCCCC4)ccc32)cc1`, the growth in the test with HCT-15 colon is 104%; with SNB-75 CNS it was 86.6%; in the test on SNB-19 CNS it was 94.3%; in the test with U251 CNS it was 96.6%; in the test with PC-3 prostate, 94.6%; in the test on SK-MEL-5 melanoma, 102%. The growth is 101% in the test with UACC-62 melanoma; 97.9% in the test with LOX IMVI melanoma; 99.1% in the test with SK-MEL-28 melanoma; 111% with SK-MEL-2 melanoma; 95% with SN12C renal; 97.4% with UO-31 renal. Besides, the growth is 110% in the test with TK-10 renal; 97.9% in the test with ACHN renal; 98.5% with CAKI-1 renal; 96.3% with A498 renal; 98% in the test with CCRF-CEM leukemia; 98% in the test on MOLT-4 leukemia.

Consider `COc1ccc(CNC(=O)c2c(C)n([O-])c3cc(F)c(F)cc3[n+]2=O)cc1`, for which the growth was 36.8% in the test on HCT-15 colon; 93% with SNB-75 CNS; 93.9% in the test with SNB-19 CNS; 94.9% in the test on U251 CNS; 94% with PC-3 prostate; 97.5% with SK-MEL-5 melanoma. Also, the growth in the test on UACC-62 melanoma was 87.7%; with LOX IMVI melanoma it was 57.1%; in the test on SK-MEL-28 melanoma, 93.7%; in the test on SK-MEL-2 melanoma it was 88.1%; with EKVX NSCLC, 89.2%; with SN12C renal, 95.2%. Besides, the growth in the test on UO-31 renal is -32.4% (active); in the test with TK-10 renal, 102%; in the test on ACHN renal, 98.7%; with CAKI-1 renal it was 152%; with A498 renal, 95.1%; in the test with CCRF-CEM leukemia, 90.8%. Besides, in the test with MOLT-4 leukemia, the growth was 97%.

For `COc1cccc(/C=N\NC(=O)c2ccncc2)c1O`, the growth with HCT-15 colon is 23.9%; with SNB-75 CNS, 57.1%; in the test with SNB-19 CNS it was 52.6%; in the test with U251 CNS it was 31.6%; with PC-3 prostate it was 47.1%; in the test with SK-MEL-5 melanoma, 58.8%. Also, the growth was 41.2% with UACC-62 melanoma; 15.2% in the test on LOX IMVI melanoma; 69.6% with SK-MEL-28 melanoma; 43.8% with SK-MEL-2 melanoma; 78.8% with EKVX NSCLC; 62.8% in the test on SN12C renal. Further, the growth was 29% in the test with UO-31 renal; 41.1% in the test with TK-10 renal; 31.2% in the test on ACHN renal; 13.2% in the test on CAKI-1 renal; 11% in the test with CCRF-CEM leukemia; 13.9% in the test with MOLT-4 leukemia.
